GLP-1R inv ag: inverse agonists of human GLP-1 receptor. P43220. HEK293 GLP-1R CRE-luciferase, luminescence, 24 h; GLP-1R form is constitutively active. Potency, µM (doses to about 38.3 µM), for the others: at the top dose activity change, negative = inhibition, actives largely listed as inhibitors. 410,000 tested, 1.6% active. AID 624417; also: % is scaled to controls: 0 for no effect and ±100 for the full control effect; nearly all actives have a fitted effect of over 55% in size
Target sequence (P43220 whole entry, looked up): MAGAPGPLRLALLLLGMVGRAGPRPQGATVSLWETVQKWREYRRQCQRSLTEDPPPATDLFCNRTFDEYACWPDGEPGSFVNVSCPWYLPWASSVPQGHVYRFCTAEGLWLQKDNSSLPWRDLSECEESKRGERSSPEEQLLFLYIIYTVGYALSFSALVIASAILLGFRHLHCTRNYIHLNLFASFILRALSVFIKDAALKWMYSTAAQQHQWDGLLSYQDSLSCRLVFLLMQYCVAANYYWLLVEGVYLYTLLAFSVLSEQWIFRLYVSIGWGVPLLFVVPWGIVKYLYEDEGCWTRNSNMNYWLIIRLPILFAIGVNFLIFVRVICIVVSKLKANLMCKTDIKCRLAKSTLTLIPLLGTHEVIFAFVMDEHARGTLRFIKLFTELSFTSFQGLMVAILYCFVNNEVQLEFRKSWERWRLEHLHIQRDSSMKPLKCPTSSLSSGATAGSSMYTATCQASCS
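Assay principle: reduced luminescence from a cAMP-responsive reporter in HEK293 cells co-expressing a constitutively active GLP-1R. Conditions: 24 hr compound incubation, 37 deg C, 5% CO2.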
GLP1R cytotox: cytotoxic in the GLP-1 receptor inverse agonist counter-screen. Potency, µM (series often up to 38.3 µM), without a hit: at the top dose activity change, negative = inhibition, hits mostly inhibitors. HEK293 cAMP-luciferase reporter cells, luminescence, 24 h. AID 624418. 410,000 tested, 0.13% active;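 also: loss of luciferase light is scored as toxicity; % is scaled to controls: 0 for no effect and ±100 for the full control effect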
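A 23 nL compound transfer followed 12 hours of cell culture at 37 deg C; exposure then lasted 24 hr. Luciferase assay detection reagent was dispensed and plates read for luminescence after a 12 min room-temperature wait.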
a7 integrin act: activators of alpha7 integrin expression for muscular dystrophy; alpha7betagal myoblasts, beta-gal FDG fluorescence, 48 h; Potency, µM (highest dose often 38.3 µM), for inactives: at the highest dose activation, most hits filed as activators; 350,000 tested, 0.064% active;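 also: 100% = response of the positive control SU9516; nearly all actives have a fitted effect of over 60% in size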
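Alpha7betagal+/- myoblasts (passage 13) were plated 16-24 hr, then exposed to compounds (1:260 dilution of DMSO stock) for 48 hours at 37C. After MPER lysis, β-galactosidase reporter activity was read as FDG fluorescence (ex 480/em 540) after 30 minutes.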
GLP1R ag: agonists of human GLP-1 receptor. HEK293 GLP-1R CRE-luciferase, luminescence, 4-6 h; cells express a hypersensitive GLP-1R form. 380,000 tested, 0.007% active. Potency, µM (top dose mostly 45.6 µM), inactives show top-dose activation, hits mostly activators. P43220; also: % of control where 0% means no effect
BRCA1 expr up: activators of BRCA1 expression; MCF7-BRCA1-FFLuc reporter, luminescence, 48 h; response scale: scaled: vehicle 0%, 10 µM genistein 100%; Potency, µM (series often up to 46.1 µM), without a hit: at the top dose activation, usual class: activators; 380,000 tested, 1.1% active; AID 624202; also: nearly all actives have a fitted effect of over 80% in size
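Cells: MCF7-BRCA1-FFLuc, 2000/well. Exposure: 48 h, 37 °C, 5% CO2. Read: luminescence, 15 min post-substrate. Controls: genistein 10 microM (maximal activation), DMSO (neutral).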
* marks the source's active call; other numbers are inactive results; i = inactive; u = inconclusive; x = no result given; [ ] = another dose, or the depositor's remark. In the library only some 2.7% were active in any assay of this set; here they are far more common. Calls follow the shape of the dose curve; as a rule, active = well fitted curve in the direction sought with a large enough effect; inconclusive = small, poorly fitted or top-dose-only effect, or another doubt; inactive = no such curve, though single readings can be large; an effect the other way counts as inactive or inconclusive. Potency is read from the fitted curve at half-maximal effect.

SMILES	GLP-1R inv ag	GLP1R cytotox	a7 integrin act	GLP1R ag	BRCA1 expr up
Cc1cc(NC(=O)CCN2CCCCC2)ccc1Br	u	-6%	-50%	-5%	32%
CC(C)(CC(=O)O)CC(=O)N1CCN(c2nc3ccc(Cl)cc3s2)CC1	69%	7%	-46%	-4%	49%
CCCCNC(=S)N1CCN(c2nc3ccccc3s2)CC1	u	-1%	6%	6%	-1%
Cc1ccc(N2C(=O)NC(NC(=O)C3CC3)(C(F)(F)F)C2=O)cc1 (configuration not stated)	-12%	-5%	13%	-2%	-7%
O=C(Nc1ccc(Cl)cc1)N1CCC(CO)(Cc2ccccc2)CC1	7.9µM*	-15%	-2%	10%	-1%
C=CCNC(=S)Nc1cc(C)ccn1	10µM*	u	-24%	6%	12%
CC(=O)N1CCN(C(=O)c2ccc(-c3ccccc3Cl)o2)CC1	12%	-1%	-51%	9%	11µM*
CC(C)(C)NC(=O)C(c1ccc(C(F)(F)F)cc1)n1c(=O)c(-c2cc3ccccc3[nH]2)nc2ccccc21 (configuration not stated)	2.8µM*	i	x	x	x
O=Cc1ccc(/C=C2\C=Cc3ccccc32)cc1	x	x	x	x	-75%
CCOC(=O)c1ccc(NC(=O)Nc2cccc(C)n2)cc1	13%	-4%	21%	-9%	-3%
COc1ccccc1CN1C2CCCC1CC(NC(=O)/C=C/c1ccccc1)C2 (configuration not stated)	10µM*	u	-54%	-1%	-11%
CC(NC(=O)Nc1nnc(C(F)(F)F)s1)(C(F)(F)F)C(F)(F)F	4.5µM*	u	-63%	-1%	-80%
COc1cccc(CNC(=O)c2cc(C)nc3c2c(C)nn3-c2ccc(C)cc2)c1	-8%	-3%	x	x	x
O=[N+]([O-])c1cnc(Sc2ccncn2)c([N+](=O)[O-])c1	-4%	u	-10%	-4%	-24%
COc1cccc(NC(=O)Nc2ccc3nsnc3c2)c1	u	u	-3%	-5%	7.1µM*
O=c1[nH]c(COc2ccc(Br)cc2Cl)nc2ccccc12	-20%	u	0%	24%	4µM*
c1ccc(CN2CCN(CCOCCOc3cccc4ccccc34)CC2)cc1	7.9µM*	u	-33%	0%	-26%
COc1ccc(NC(=O)Nc2ccc3oc(C)nc3c2)cc1	8%	5%	-4%	3%	2.8µM*
CC(=O)/C(N=Nc1nc2c([nH]1)c(=O)n(C)c(=O)n2C)=C(\C)O	80%	2%	-5%	13µM*	0%
Cc1c(N=Cc2cccs2)c(=O)n(-c2ccccc2)n1C	0%	5%	6%[7.66 µM]	8%	3%
CC(C)Cn1c(N)c(C(=O)COC(=O)c2ccc(Cl)cc2)c(=O)n(C)c1=O	u	-5%	-23%	-2%	-12%
COc1ccc(OC)c(CNC(=O)c2ccc(C)c(NC(=O)c3nsc4ccccc34)c2)c1	8%	0%	x	x	x
Cc1onc(-c2ccc(Cl)cc2Cl)c1-c1csc(COc2ccccc2)n1	2.8µM*	13%	-8%	5%	-44%
Cc1ccccc1NC(=O)c1ccccc1OCC(=O)Nc1ccc(Br)cc1	x	x	x	x	-41%
CN(C)/C=C1\C(=O)N(c2ccc(Cl)cc2)CS1(=O)=O	5%	1%	-2%	-9%	7.9µM*
SMILES	GLP-1R inv ag	GLP1R cytotox	a7 integrin act	GLP1R ag	BRCA1 expr up
COc1ccc(S(=O)(=O)N(CC(=O)Nc2ccc(Br)cc2)Cc2ccccc2)cc1	-24%	-1%	x	x	x
Cc1cccc(-c2nc3c4c(-c5ccccc5)c(-c5ccccc5)oc4ncn3n2)c1	6%	16%	x	-1%	-1%
C=CCNC(=O)c1onc(CSc2ccc(F)c(F)c2)c1C(=O)O	u	1%	23%	-2%	-11%
O=C(C[n+]1cccc(Br)c1)c1ccc(O)c(O)c1	x	x	x	x	0%
Cc1ccc(NS(=O)(=O)c2ccc3c(c2)NC(=O)CO3)cc1C	u	-9%	24%	-3%	-4%
CCOc1ccc(/C=N/NC(=O)c2ccoc2C)cc1OC	21%	10%	-13%	21%	10µM*
COc1cccc(NC(=S)N2CCN(C(c3ccccc3)c3ccccc3)CC2)c1	10µM*	2%	4%	-21%	-3%
O=C(Nc1ccc2c(c1)OCO2)c1c(F)cccc1F	7%	12%	0%	9%	4.5µM*
Cc1nn(C(C)C(=O)NCCCN2CCCCC2C)c(=O)c2c1sc1ccccc12 (configuration not stated)	-12%	0%	-65%	9%	-13%
CC(=O)c1ccc(NC(=O)Cn2ncc3c(C)n(Cc4ccc(F)cc4)c(C)c3c2=O)cc1	1%	17%	x	x	x
COC(=O)c1c(-c2ccncc2)csc1NC(=O)c1ccoc1C	95%	0%	-11%[7.66 µM]	u	4.5µM*
O=C(COC(=O)c1c(F)cccc1Cl)NC1CCCCC1	-11%	-5%	-5%	15%	11µM*
Cc1cccc(CNC(=O)c2cc3cc(S(=O)(=O)N4CCCCC4)ccc3n2C)c1	u	5%	x	x	x
Cc1c(Cl)cccc1Nc1nc(N)nc(CSCCO)n1	-5%	-6%	3%	11%	19%
COc1ccc(/C(N)=N/OC(=O)Cc2cccs2)cc1OC	22%	-11%	11%	0%	41%
O/N=C(/c1ccc(Cl)cc1)C1CC1c1ccccc1 (configuration not stated)	u	2%	7%	u	5%
COCCNC(=O)c1ccc(CN2CCC(Cc3ccccc3)CC2)cc1	-18%	20%	2%	-5%	-2%
CC(=O)c1cnn(-c2ccc(Cl)cc2)c1C	1%	5%	u	6%	0%
CCc1cccc(NC(=O)c2ccc(CNS(=O)(=O)c3ccc4c(c3)C(C)(C)C(=O)N4C)cc2)c1	10µM*	-18%	x	x	x
COc1ccc(CNC(=O)c2ccc3c(c2)nc2n3CCCCC2)c(OC)c1	22%	3%	x	x	x
CC1=CCC(C(=O)N/N=C/c2cccs2)C(c2ccc(F)cc2)C1 (configuration not stated)	10µM*	-14%	20%	0%	-55%
CCOc1ccc(NC(=O)c2ccco2)cc1	-24%	5%	-14%	-14%	-39%
Cc1cccc(C(=O)OCC(=O)c2c(N)n(CC(C)C)c(=O)n(C)c2=O)c1[N+](=O)[O-]	u	-8%	-38%	6%	-26%
